Measurements from PubChem BioAssay (NCATS).
A number with no mark means an inactive call. Results filed as inconclusive are left out. Active and inactive are the calls of the source. Unless noted, calls come from the whole dose curve; as a rule, active = well fitted curve in the direction sought with a large enough effect; inconclusive = small, poorly fitted or top-dose-only effect, or another doubt; inactive = no such curve, though single readings can be large; an effect the other way counts as inactive or inconclusive.

What was measured:
[1] = biological target: Lysosomal acid glucosylceramidase (Homo sapiens) (UniProt P04062); test: Glucocerebrosidase-p2 (AID 348; in the data active = potency below about 10 µM; note: potency is the fitted concentration of half-maximal effect); conditions: purified GBA, blue fluorogenic substrate, 40 min
Lysosomal acid glucosylceramidase (Homo sapiens), sequence (P04062 whole entry, looked up): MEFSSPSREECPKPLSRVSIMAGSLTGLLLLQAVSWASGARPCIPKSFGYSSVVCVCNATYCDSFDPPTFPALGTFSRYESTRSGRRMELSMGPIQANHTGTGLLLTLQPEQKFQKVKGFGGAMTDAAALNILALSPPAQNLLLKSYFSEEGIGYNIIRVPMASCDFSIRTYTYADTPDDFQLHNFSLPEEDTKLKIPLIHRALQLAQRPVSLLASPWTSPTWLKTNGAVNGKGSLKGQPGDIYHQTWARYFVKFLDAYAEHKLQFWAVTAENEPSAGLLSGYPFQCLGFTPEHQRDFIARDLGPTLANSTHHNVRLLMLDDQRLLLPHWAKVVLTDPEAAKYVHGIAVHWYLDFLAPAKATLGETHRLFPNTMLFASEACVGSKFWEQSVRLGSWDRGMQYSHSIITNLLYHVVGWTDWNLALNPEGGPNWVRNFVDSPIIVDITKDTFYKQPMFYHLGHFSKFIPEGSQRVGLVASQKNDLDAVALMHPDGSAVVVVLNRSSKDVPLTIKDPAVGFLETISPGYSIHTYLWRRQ
Procedure, shortened: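 Compounds titrated from 0.6 nM upwards against 0.2 nM enzyme in pH 5.9 citric acid/KH2PO4, taurocholate, tween-20; blue fluorogenic substrate 80 uM, 40 min room temperature, stopped and read Ex 365/Em 440 for AC50.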

[2] = AP1 Signaling Pathway (AID 357; active = well fitted curve in either direction with a large enough effect, not every such curve was filed as active;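 note: ME-180 reporter cells stimulated with EGF at its EC50 level; % is set by controls: 0 for no effect and ±100 for the full control effect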); conditions: ME-180 AP-1-bla reporter, EGF-induced, beta-lactamase ratio, 5 h; at 7.69 µM (top of the series) unless noted
Procedure, shortened: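 Read-out was the 460nm/530nm emission ratio (excitation 405nm) after CCF4 loading for 2.5 hours at room temperature. Cells carried an AP-1-driven beta-lactamase reporter, were stimulated with EC50 EGF plus compound for 5 hours, and AC50 values came from titrations.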

[3] = biological target: Cytochrome P450 1A2 (Homo sapiens) (UniProt P05177); test: p450-cyp1a2 (AID 410; calls by dose curve; note: potency is the fitted concentration of half-maximal effect); conditions: recombinant CYP1A2, luciferin-ME demethylation, luminescence; series mostly up to 57 µM
Cytochrome P450 1A2 (Homo sapiens), sequence (P05177 whole entry, looked up): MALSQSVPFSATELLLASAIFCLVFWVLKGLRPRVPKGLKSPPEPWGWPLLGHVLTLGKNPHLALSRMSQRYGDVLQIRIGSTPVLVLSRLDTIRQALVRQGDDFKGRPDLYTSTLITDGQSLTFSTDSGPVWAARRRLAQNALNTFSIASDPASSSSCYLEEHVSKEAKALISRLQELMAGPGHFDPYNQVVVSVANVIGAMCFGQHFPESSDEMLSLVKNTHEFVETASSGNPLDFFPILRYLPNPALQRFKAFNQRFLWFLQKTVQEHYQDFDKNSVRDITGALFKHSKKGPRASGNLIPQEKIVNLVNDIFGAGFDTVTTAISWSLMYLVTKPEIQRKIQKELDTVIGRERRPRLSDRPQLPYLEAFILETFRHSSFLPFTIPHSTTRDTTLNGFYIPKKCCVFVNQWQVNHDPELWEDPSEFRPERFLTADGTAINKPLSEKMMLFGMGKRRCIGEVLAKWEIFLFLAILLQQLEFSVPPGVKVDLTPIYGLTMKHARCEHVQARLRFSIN
Procedure, shortened: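 Inhibition was calculated relative to 57 uM furafylline (full inhibition). The reaction used human CYP1A2 at 20nM with Luciferin-ME at its Km, 100uM, driven by an NADPH-regenerating system for 60 min at room temperature.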

[4] = NFAT Signaling Pathway (AID 444; active = well fitted curve in either direction with a large enough effect, not every such curve was filed as active;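 note: carbachol stimulus at about its EC50 of 1 µM final; % is set by controls: 0 for no effect and ±100 for the full control effect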); conditions: Jurkat NFAT-bla M1, carbachol, beta-lactamase ratio, 5 h; at 7.69 µM (top of the series) unless noted
Procedure, shortened: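 Jurkat cells carrying an NFAT-driven β-lactamase reporter and co-transfected muscarinic M1 receptor were treated with compound plus carbachol (1 uM final, an EC50 level) for 5 h at 37 °C. CCF4 loading followed for 1 h at RT; 460/530 nm ratio gave %activity.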

[5] = biological target: Glucocorticoid receptor (Homo sapiens) (UniProt P04150); test: GR-GFP Redistribution (AID 450;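 active = compounds whose dose series gives a full or clear partial fitted curve of increased nuclear translocation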; note: potency is the fitted concentration of half-maximal effect); conditions: U2OS GR-GFP nuclear translocation, laser cytometry, 2 h
Glucocorticoid receptor (Homo sapiens), sequence (P04150 whole entry, looked up, the tested form may be a part): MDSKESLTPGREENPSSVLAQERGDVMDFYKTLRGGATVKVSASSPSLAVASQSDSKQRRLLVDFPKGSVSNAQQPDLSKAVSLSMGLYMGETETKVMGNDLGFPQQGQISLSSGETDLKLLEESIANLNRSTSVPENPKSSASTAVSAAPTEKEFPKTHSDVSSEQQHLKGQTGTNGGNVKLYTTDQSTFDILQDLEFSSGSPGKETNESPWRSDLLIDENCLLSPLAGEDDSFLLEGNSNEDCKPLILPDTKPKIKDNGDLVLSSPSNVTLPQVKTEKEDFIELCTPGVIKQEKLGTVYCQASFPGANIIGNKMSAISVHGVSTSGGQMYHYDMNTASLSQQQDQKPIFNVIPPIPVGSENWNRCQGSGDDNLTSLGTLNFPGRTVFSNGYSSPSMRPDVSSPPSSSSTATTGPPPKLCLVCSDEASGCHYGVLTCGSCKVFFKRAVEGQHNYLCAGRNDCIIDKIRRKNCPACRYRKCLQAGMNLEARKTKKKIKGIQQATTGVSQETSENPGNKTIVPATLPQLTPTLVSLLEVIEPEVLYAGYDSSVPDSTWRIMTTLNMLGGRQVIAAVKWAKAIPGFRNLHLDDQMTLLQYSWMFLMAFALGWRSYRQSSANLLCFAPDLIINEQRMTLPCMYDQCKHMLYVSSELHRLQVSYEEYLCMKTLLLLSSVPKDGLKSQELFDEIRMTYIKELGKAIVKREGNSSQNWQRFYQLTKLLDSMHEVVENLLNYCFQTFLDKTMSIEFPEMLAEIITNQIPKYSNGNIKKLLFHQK

[6] = biological target: Glucocorticoid receptor (Homo sapiens) (UniProt P04150); test: GR-EFC Redistribution (AID 451; calls by dose curve; note: potency is the fitted concentration of half-maximal effect); conditions: CHO-K1 GR-EFC translocation, beta-gal luminescence, 2 h
Procedure, shortened: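 CHO-K1 cells stably expressing nuclear-localized β-gal enzyme acceptor and GR fused C-terminally to the enzyme donor fragment; ligand-driven nuclear translocation restores β-gal by complementation. Compounds titrated up to 46 uM final, 2 h at 37 °C; luminescence read.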

[7] = biological target: Mitogen-activated protein kinase 10 (Mus musculus) (UniProt Q61831); test: JNK3 AlphaScreen Assay (AID 530; active = well fitted curve in either direction with a large enough effect, not every such curve was filed as active;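 note: kinase came from lysate of stimulated human HepG2 cells; signal reports phosphorylation of biotinylated GST-cJun 1-79 at Ser73 with 10 µM ATP; % is set by controls: 0 for no effect and ±100 for the full control effect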); conditions: JNK3 lysate, c-Jun phosphorylation; series mostly up to 57.1 µM
Procedure, shortened: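 JNK3 came from HepG2 lysates pre-activated with IL-1beta and TNF-alpha and phosphorylated biotinylated GST-cJun (1-79) at 10 uM ATP, pH 7.6, room temperature. Compounds were titrated. AlphaScreen signal used anti-phospho-cJun (Ser73) antibody.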

[8] = biological target: Dual specificity protein kinase CLK4 (Homo sapiens) (UniProt Q9HAZ1); test: qHTS Assay for Inhibitors of CDC-like Kinase 4 (ADP-FP Assay) (AID 1795); conditions: Transcreener ADP fluorescence polarization; series mostly up to 50 µM; note: nearly all actives have a fitted effect of over 60% in size; note: potency is the fitted concentration of half-maximal effect
Dual specificity protein kinase CLK4 (Homo sapiens), sequence (Q9HAZ1 whole entry, looked up): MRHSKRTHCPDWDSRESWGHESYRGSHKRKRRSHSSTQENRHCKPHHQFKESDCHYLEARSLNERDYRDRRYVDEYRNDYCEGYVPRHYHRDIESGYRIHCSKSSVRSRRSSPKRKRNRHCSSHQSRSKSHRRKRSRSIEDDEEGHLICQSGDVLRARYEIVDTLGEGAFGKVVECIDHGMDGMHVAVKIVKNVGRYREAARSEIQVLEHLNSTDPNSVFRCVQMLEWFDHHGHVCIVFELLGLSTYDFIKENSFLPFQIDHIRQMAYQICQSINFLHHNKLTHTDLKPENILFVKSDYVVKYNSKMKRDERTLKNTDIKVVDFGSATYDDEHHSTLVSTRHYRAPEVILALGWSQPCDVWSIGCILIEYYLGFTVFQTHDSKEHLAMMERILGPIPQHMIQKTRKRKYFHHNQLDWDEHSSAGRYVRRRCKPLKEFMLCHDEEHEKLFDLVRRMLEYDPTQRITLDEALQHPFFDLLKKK
Procedure, shortened: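 Recombinant human Clk4 (6.25 nM) phosphorylated RS repeat peptide (100 uM) with 1 uM ATP in Tris pH 7.5/MgCl2/EGTA/DTT/Triton buffer for one hour. ADP was quantified by Transcreener competitive fluorescence polarization against an ADP calibration curve.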

[9] = biological target: Ubiquitin carboxyl-terminal hydrolase 1 (Homo sapiens) (UniProt O94782); test: Inhibitors of USP1/UAF1: Pilot qHTS (AID 504865); conditions: purified USP1/UAF1, Ub-rhodamine cleavage fluorescence; series mostly up to 54.9 µM; note: nearly all actives have a fitted effect of over 35% in size; note: potency is the fitted concentration of half-maximal effect
Ubiquitin carboxyl-terminal hydrolase 1 (Homo sapiens), sequence (O94782 whole entry, looked up): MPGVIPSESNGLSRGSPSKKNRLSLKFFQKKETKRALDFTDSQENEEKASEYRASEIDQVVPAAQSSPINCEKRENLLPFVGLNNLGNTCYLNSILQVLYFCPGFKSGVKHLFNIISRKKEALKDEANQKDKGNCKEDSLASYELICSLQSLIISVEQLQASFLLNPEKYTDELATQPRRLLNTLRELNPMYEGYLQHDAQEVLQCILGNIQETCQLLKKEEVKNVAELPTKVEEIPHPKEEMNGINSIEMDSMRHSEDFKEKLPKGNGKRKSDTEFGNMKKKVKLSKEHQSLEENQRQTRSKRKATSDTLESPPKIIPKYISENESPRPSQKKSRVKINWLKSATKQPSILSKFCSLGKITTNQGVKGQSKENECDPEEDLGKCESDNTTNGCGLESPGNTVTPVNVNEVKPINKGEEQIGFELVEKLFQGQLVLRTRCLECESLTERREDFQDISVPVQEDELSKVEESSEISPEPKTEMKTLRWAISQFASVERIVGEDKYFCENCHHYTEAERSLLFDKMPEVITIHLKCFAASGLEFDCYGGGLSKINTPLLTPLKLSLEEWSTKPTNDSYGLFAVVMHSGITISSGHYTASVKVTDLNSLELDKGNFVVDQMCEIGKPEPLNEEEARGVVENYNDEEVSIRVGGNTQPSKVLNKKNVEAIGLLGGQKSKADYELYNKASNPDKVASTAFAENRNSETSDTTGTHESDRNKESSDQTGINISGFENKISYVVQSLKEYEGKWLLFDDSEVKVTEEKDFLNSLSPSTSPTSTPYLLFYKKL
Procedure, shortened: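 USP1/UAF1 complex (1nM) preincubated with compound 15 min at room temperature, then Ub-Rho substrate (150nM final) added. Fluorescence read kinetically at 480/540 nm, 6 reads every 60 seconds. Buffer: 50mM HEPES pH 7.8, 0.5mM EDTA, 0.1 mg/ml BSA, 1mM TCEP, 0.01% Tween-20.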

[10] = Primary qHTS for small molecule stabilizers of the endoplasmic reticulum resident proteome: Secreted ER Calcium Modulated Protein (SERCaMP) assay (AID 1508630); conditions: SH-SY5Y GLuc-SERCaMP (Gaussia luciferase released on ER calcium loss) secretion, thapsigargin, luminescence; series mostly up to 38.4 µM; note: % is set by controls: 0 for no effect and ±100 for the full control effect
Procedure, shortened: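 GLuc-SERCaMP-expressing SH-SY5Y cells, pretreated 16 h with compound, are challenged with thapsigargin to empty ER calcium stores; after 4 h, coelenterazine is added directly to the medium and luminescence is imaged.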

[11] = Stat Signaling Pathway (AID 446; active = well fitted curve in either direction with a large enough effect, not every such curve was filed as active); conditions: ME-180 SIE beta-lactamase reporter, IL-6 stimulated, 5 h; at 7.69 µM (top of the series) unless noted
Procedure, shortened: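 ME-180 SIE-bla cells; overnight plating; cpd + IL-6 40 pM, 5 h, 37 C; LiveBLAzer 2.5 h RT; 460/530 nm emission ratio. Normalized to 300 pM IL-6 and 125 nM JAK inhibitor controls.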

[12] = biological target: 3',5'-cyclic-AMP phosphodiesterase 4B (Homo sapiens) (UniProt Q07343); test: qHTS Assay for Inhibitors of PDE-IV (AID 607; active = well fitted activation curve with a large enough effect in the main read-out, with a control signal flat, not every such curve was filed as active; note: potency is the fitted concentration of half-maximal effect); conditions: HEK293 ACTOne CNG channel cells, membrane potential fluorescence; series mostly up to 22.9 µM
3',5'-cyclic-AMP phosphodiesterase 4B (Homo sapiens), sequence (Q07343 whole entry, looked up): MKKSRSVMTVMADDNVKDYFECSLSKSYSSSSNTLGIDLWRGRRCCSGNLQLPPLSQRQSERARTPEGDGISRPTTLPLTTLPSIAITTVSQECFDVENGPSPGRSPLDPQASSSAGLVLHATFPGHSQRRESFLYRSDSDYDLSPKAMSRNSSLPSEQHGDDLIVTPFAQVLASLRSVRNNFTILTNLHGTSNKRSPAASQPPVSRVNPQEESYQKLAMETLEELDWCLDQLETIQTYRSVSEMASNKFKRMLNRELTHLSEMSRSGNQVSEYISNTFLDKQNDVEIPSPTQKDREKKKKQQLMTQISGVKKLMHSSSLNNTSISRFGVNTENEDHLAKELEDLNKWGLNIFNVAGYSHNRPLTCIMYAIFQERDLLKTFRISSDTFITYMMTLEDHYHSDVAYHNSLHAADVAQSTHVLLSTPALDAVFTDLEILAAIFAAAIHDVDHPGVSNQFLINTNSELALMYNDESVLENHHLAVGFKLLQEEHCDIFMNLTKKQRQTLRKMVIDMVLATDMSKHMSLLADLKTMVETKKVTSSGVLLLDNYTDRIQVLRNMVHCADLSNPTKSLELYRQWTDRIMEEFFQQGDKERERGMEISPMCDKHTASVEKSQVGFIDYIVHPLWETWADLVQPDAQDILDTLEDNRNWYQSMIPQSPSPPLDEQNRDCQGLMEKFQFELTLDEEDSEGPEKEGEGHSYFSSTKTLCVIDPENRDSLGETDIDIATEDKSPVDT
Procedure, shortened: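 ACTOne HEK293 cells carry a modified cAMP-gated CNG channel and express endogenous PDE4; plated 1000 cells/well, compounds up to 22.9 uM final. Membrane-potential dye fluorescence (ex 535/em 590) was read; parental cells received 10 uM forskolin + 100 uM RO 20-1724.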

[13] = biological target: Cytochrome P450 2C9 (Homo sapiens) (UniProt P11712); test: qHTS Assay for Inhibitors and Substrates of Cytochrome P450 2C9 (AID 883); conditions: recombinant CYP2C9, luciferin-H luminescence, 60 min; series mostly up to 57.1 µM; note: % is set by controls: 0 for no effect and ±100 for the full control effect; nearly all actives have a fitted effect of over 60% in size
Procedure, shortened: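 Human CYP2C9 (10nM) hydroxylated Luciferin-H (100uM, at its KM) to luciferin in 25mM KPO4. Compound was preincubated 10 min at 37C, then NADPH regeneration started a 60 min reaction at 37C. Luminescence was read after detection reagent, normalized to 57uM sulphaphenazole.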

[14] = biological target: Cytochrome P450 3A4 (Homo sapiens) (UniProt P08684); test: qHTS Assay for Activators of Cytochrome P450 3A4 (AID 885); conditions: recombinant CYP3A4, Luciferin-PPXE luminescence, 60 min; series mostly up to 57.1 µM; note: nearly all actives have a fitted effect of over 65% in size
Cytochrome P450 3A4 (Homo sapiens), sequence (P08684 whole entry, looked up): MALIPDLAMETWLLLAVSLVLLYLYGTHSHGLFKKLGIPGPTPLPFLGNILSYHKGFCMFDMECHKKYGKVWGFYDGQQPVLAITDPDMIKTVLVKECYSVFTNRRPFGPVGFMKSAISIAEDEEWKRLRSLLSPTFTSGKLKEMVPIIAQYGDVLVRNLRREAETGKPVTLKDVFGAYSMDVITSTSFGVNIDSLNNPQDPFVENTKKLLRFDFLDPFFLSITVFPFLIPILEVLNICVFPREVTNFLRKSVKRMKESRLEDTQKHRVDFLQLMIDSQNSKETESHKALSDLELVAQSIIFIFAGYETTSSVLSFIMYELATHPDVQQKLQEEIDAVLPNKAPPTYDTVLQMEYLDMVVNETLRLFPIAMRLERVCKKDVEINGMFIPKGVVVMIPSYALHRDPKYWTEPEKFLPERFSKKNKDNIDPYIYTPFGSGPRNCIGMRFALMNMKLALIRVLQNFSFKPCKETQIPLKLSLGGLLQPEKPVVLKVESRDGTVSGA
Procedure, shortened: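 20nM CYP3A4 + 25uM Luciferin-PPXE (=KM), 200mM KPO4; cpd 10 min RT; NADPH regen, 60 min RT; stop w/ detection buffer, 20 min; luminescence. Normalized to 57 uM ketoconazole.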

[15] = qHTS Assay for Identification of Small Molecule Agonists for Hypoxia Response Element Signaling Pathway (AID 914; active = well fitted activation curve with a large enough effect in the signal ratio, with a control signal flat, not every such curve was filed as active; the % refers to the signal ratio; note: potency is the fitted concentration of half-maximal effect; for activation: % of control where 0% means no effect); conditions: ME-180 (cervical carcinoma) HRE-bla reporter, beta-lactamase ratio, CoCl2, 17 h; activation: active compounds read high
Procedure, shortened: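 Positive modulation of EC50 CoCl2-induced hypoxia response element signaling is measured in ME-180 cells with a beta-lactamase reporter. Compounds are titrated, incubation runs 17 hours, and %Activity derives from the blue/green ratio.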

[16] = biological target: Cytochrome P450 3A4 (Homo sapiens) (UniProt P08684); test: qHTS Assay for Inhibitors and Substrates of Cytochrome P450 3A4 (AID 884); conditions: recombinant CYP3A4, Luciferin-PPXE luminescence; series mostly up to 57.1 µM; note: potency is the fitted concentration of half-maximal effect; nearly all actives have a fitted effect of over 50% in size
Procedure, shortened: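 20 nM human CYP3A4 with 25 uM Luciferin-PPXE (at KM) in 200 mM KPO4, preincubated 10 min with compound; NADPH regeneration started a 60 min RT reaction. Luciferin detected by luminescence, normalized to 57 uM ketoconazole as full inhibition.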

[17] = biological target: Cytochrome P450 2D6 (Homo sapiens) (UniProt P10635); test: qHTS Assay for Inhibitors and Substrates of Cytochrome P450 2D6 (AID 891); conditions: recombinant CYP2D6, luciferin-ME EGE luminescence; series mostly up to 57.1 µM; note: potency is the fitted concentration of half-maximal effect; nearly all actives have a fitted effect of over 60% in size
Procedure, shortened: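 Human CYP2D6 (5 nM) with 30 uM Luciferin-ME EGE (at Km) in 100 mM KPO4, compound preincubated 10 min, then NADPH regeneration system for 60 min at room temperature. Luciferin read by luminescence; normalized to 1.43 uM quinidine.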

[18] = biological target: Cytochrome P450 2C19 (Homo sapiens) (UniProt P33261); test: qHTS Assay for Inhibitors and Substrates of Cytochrome P450 2C19 (AID 899); conditions: recombinant CYP2C19, luciferin-H EGE luminescence; series mostly up to 57.1 µM; note: potency is the fitted concentration of half-maximal effect; nearly all actives have a fitted effect of over 60% in size
Cytochrome P450 2C19 (Homo sapiens), sequence (P33261 whole entry, looked up): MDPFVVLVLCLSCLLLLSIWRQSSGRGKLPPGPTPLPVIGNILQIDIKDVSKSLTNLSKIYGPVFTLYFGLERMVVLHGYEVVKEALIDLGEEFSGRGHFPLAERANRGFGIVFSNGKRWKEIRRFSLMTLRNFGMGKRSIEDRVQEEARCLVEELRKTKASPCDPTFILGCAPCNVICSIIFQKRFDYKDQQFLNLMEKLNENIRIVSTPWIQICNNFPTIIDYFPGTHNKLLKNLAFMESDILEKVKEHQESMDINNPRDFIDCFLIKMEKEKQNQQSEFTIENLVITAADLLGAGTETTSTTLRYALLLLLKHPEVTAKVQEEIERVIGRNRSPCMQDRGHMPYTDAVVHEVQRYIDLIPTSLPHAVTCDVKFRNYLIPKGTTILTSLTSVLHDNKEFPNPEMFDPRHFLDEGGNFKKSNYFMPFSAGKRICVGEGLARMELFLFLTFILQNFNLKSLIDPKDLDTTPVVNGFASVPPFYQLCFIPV
Procedure, shortened: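 Human CYP2C19 (5nM) with Luciferin-H EGE at 10uM (its KM) in 50mM KPO4 was preincubated with compound for 10 min at 37C. NADPH regeneration started a 60 min 37C reaction. Luciferin was read by luminescence, normalized to 57uM ketoconazole.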

Compound | Potency [1] [µM] | activity change, negative = inhibition [2] [%] | Potency [3] | activity change, negative = inhibition [4] [%] | Potency [5] [µM] | Potency [6] [µM] | Potency [7] | Potency [8] | Potency [9] | outcome [10] | activity, negative = inhibition [11] [%] | Potency [12] | activity change, negative = inhibition [13] | Potency [14] | Potency [15] | activation [15] [%] | Potency [16] | Potency [17] | Potency [18]
CCNc1ncc2nc(-c3cccs3)c(=O)n(-c3ccccc3)c2n1 | > 11.4 | -0.879 | 1.58 µM (active) | -3.13 | > 9.22 | > 46 | inactive | inactive | inactive | inactive | – | – | – | – | – | – | – | – | –
COCCn1c(=O)cnc2cnc(N(C)C)nc21 | > 11.4 | 8.38 | – | 7.07 | > 9.22 | > 46 | inactive | inactive | inactive | inactive | -2.06 | inactive | – | – | – | – | – | – | –
CN(C)c1nc(-c2ccccc2C(F)(F)F)nc2ccccc12 | > 11.4 | – | 0.251 µM (active) | 0.537 | > 46 | > 46 | inactive | inactive | inactive | inactive | 7.02 | inactive | 37.2% [at 2.29 µM] | – | – | – | – | – | –
CCNc1ncc2nc(C)c(=O)n(CCOC)c2n1 | > 11.4 | -1.39 | – | 13.7 | > 9.22 | > 46 | inactive | inactive | inactive | inactive | -7.84 | inactive | – | – | – | – | – | – | –
Clc1ccccc1-c1nc(NCCN2CCOCC2)c2ccccc2n1 | – | 16 | 12.6 µM (active) | -7.69 | > 46 | > 46 | inactive | inactive | inactive | inactive | -5.23 | inactive | – | inactive | 3.16 µM (active) | – | – | – | –
c1cncc(CNc2cc(-c3ccoc3)ncn2)c1 | > 11.4 | 0.0422 | – | -10.4 | > 46 | > 46 | inactive | inactive | inactive | inactive | 11.8 | inactive | – | inactive | – | 0.531 | – | – | –
c1ccc(CNc2ccnc(-c3cccnc3)n2)cc1 | > 11.4 | -10.3 | 0.251 µM (active) | 7.79 | > 46 | > 46 | inactive | inactive | inactive | inactive | – | – | – | inactive | – | – | 0.631 µM (active) | 1.26 µM (active) | 2.51 µM (active)
N#Cc1cccc(-c2cncnc2NCc2ccccc2)c1 | > 11.4 | 1.22 | – | 2.64 | > 46 | > 46 | inactive | inactive | inactive | inactive | -1.62 | inactive | – | – | – | – | 1.26 µM (active) | – | 7.94 µM (active)
CN(Cc1ccco1)c1nc(-c2ccc3c(c2)OCO3)nc2ccccc12 | > 11.4 | 17 | 0.501 µM (active) | – | > 46 | > 46 | inactive | inactive | inactive | inactive | 1.32 | – | – | inactive | – | – | – | – | 7.94 µM (active)
CN(Cc1ccco1)c1ncncc1-c1ccc2c(c1)OCO2 | > 11.4 | 1.93 | 0.2 µM (active) | – | > 46 | > 46 | inactive | inactive | inactive | inactive | -2.55 | – | – | inactive | – | 4.7 | – | 1.26 µM (active) | 0.126 µM (active)
COc1ccccc1-c1nc(NCc2cccs2)c2ccccc2n1 | > 11.4 | – | 0.631 µM (active) | -14.6 | > 46 | > 46 | inactive | inactive | 15.8 µM (active) | inactive | 21.2 | – | – | inactive | – | – | – | – | –
c1ccc(Nc2ncncc2-c2ccoc2)cc1 | > 11.4 | -25 | 1 µM (active) | 0.789 | – | > 46 | inactive | 5.62 µM (active) | – | inactive | 5.02 | – | – | inactive | – | – | 2 µM (active) | – | –
COc1ccc(-c2nc3cnc(N4CCOCC4)nc3n(Cc3cccs3)c2=O)cc1 | > 11.4 | 12.3 | 2.51 µM (active) | -2.31 | > 9.22 | > 46 | inactive | inactive | inactive | inactive | – | 1.58 µM (active) | – | – | – | – | – | – | –
FC(F)(F)c1ccccc1-c1cc(NCc2cccs2)ncn1 | – | -3.47 | 3.98 µM (active) | -14.8 | > 46 | > 46 | inactive | inactive | inactive | inactive | 5.97 | inactive | – | – | – | – | – | – | 0.794 µM (active)
